The OligoGym collection

molecular target: EMILIN2; test: pooled miR-30 sensor sort-seq; sequence = guide strand; settings: shRNA
Note: reference of the scale not given here.

Sequence	sensor-assay potency score (higher = more potent)
TTCCATTACATACAAACCGAAT	-1.63
TTTATTGACACTCCCTGTCTTT	-0.458
TTGAACTTTGTCCTTCAGGTGG	-0.378
AACAACTTGAACTTTGTCCTTC	0.591
TAGAGTTTTTACAACTATCTAT	-0.151
TAGGTCTGAAGTTCACTCGATA	-0.326

molecular target: EMP1; test: as above; settings: shRNA

Sequence	sensor-assay potency score (higher = more potent)
TACCGTATTGGAAACCAACCAG	-0.163
TCACTGGCATATGACAGGCTGT	-1.18
TAGCATAATAACAGTAGCGATG	-1.5
ATCTACCGTATTGGAAACCAAC	-1.95
ATAATGACTAGTGTAGATGGAC	-0.252
ATAGCATAATAACAGTAGCGAT	-1.69
TTCACTGGCATATGACAGGCTG	-0.108
TTTTTCCAAAGACCTACTGATG	-1.45
ACCGTATTGGAAACCAACCAGA	-1.97
TAGTGTAGATGGACACCCCCAC	-0.261
ATAGCCGTGGTGATACTGCGTT	-0.125
AATGGTGCTAACAAATAGCATA	-1.39
TACAGTTTTTCCAAAGACCTAC	-0.739
ATTCGCATAATGACTAGTGTAG	-0.191
TGATGCATCTACCGTATTGGAA	-0.931
TAGCCGTGGTGATACTGCGTTC	-1.37
AATAGCATAATAACAGTAGCGA	0.0884
TTGAGGGCATCTTCACTGGCAT	-0.461
TTCGCATAATGACTAGTGTAGA	-1.4
TTGGAAACCAACCAGACATTGG	-0.971
ATAATAACAGTAGCGATGTGGA	-0.819
TACTGATGCATCTACCGTATTG	-1.81
TATTGGAAACCAACCAGACATT	-1.22

molecular target: ENAM; test: as above; settings: shRNA

Sequence	sensor-assay potency score (higher = more potent)
TATAATTTGATTTATTAACTTC	-0.315
TTGAGCTTCCTCTTCGGGCTGA	1.2
TTTAGGAGGATCTTCTTCTTTG	-0.209
TAAATTGTTCCTCAGTAGCTAA	-0.863
TAGAGCTAGTGGATTGTCCTTG	0.779
TGAAATACCACTGTCTTCCTGA	0.779
TTCTTTATAGAACATGGTGTGT	-0.573
TAGTCTTGTAGAGCTAGTGGAT	-0.371
TTGAGGTATATTGTTCACCTTC	-0.314
TTATTTGTTCTTTTGGACCCAG	0.0187
TTGAACTTGTTGATTTCTGTAA	0.247
